The text below walks through data of PubChem BioAssay (EPA / NIEHS).

Assay [1] can be described thus: CCTE_Padilla_ZF_144hpf_TERATOSCORE: (Legacy) CCTE's 144 Hour Post-fertilization zebrafish Assay Teratoscore, Padilla Lab (AID 2283679; active = hit-call score of the fitted dose curve at least 0.9, where 1 is the maximum; inactive = score below 0.9;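 as to AC50: zebrafish embryos with chorions exposed by immersion from 6-8 hpf to 5 dpf with daily renewal; teratogenicity score from eye scoring of death hatching and malformations at 144 hpf; higher score means more developmental defects relative to DMSO baseline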). The method, boiled down: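 Larvae scored by eye at 144 hpf for death, hatching and malformations after a day in clean Hanks'. Before that, daily-renewed exposure at 80 uM (0.4% DMSO, 26C) from roughly 6-8 hpf through 5 dpf, 4 embryos per chemical.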

A short description of assay [2]: STM_H9_OrnithineISnorm_perc: Stemina devTOX quickPredict H9 human embryonic stem cell (hESC)-based Assay for Ornithine (ORN) Metabolite Biomarker, Normalized (AID 2283712; active = hit-call score of the fitted dose curve at least 0.9, where 1 is the maximum; inactive = score below 0.9;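 also: ornithine released into spent medium during last day measured by mass spectrometry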). The method, boiled down: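 Cells: undifferentiated H9 hESC. Dosing: 72 h, media replaced every 24 h. Sample: final 24-h conditioned media, 40% acetonitrile. Read: UPLC-HRMS ornithine area vs 13C standard, % DMSO control.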

The nature of assay [3]: STM_H9_CystineISnorm_perc: Stemina devTOX quickPredict H9 human embryonic stem cell (hESC)-based Assay for Cystine (CYSS) Metabolite Biomarker, Normalized (AID 2283713; active = hit-call score of the fitted dose curve at least 0.9, where 1 is the maximum; inactive = score below 0.9). A digest of the protocol: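 Secreted cystine was measured by UPLC-HRMS in H9 hESC medium after 72h compound exposure with 24-hourly replenishment. Values are standard-normalized areas relative to 0.1% DMSO.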

A short description of assay [4]: Tanguay_ZF_120hpf_ActivityScore_legacy: (Legacy) Oregon State University Tanguay Lab 120 Hour Post-fertilization zebrafish Assay Score for Activity (AID 2283742). The method, boiled down:
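Embryos are staged, enzymatically dechorionated at 4 hpf, placed individually at 6 hpf, then held in test chemical (0.64% DMSO) at 28C until 120 hpf. Mortality and malformations are scored by brightfield, with non-mortality endpoints skipped for dead embryos.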

Assay [5] can be described thus: ArunA_CellTiter_hNC: Viability Assessment in the ArunA Biomedical's Oris Neural Crest (hNC) Cell Migration Assay (AID 2283752). The method, boiled down:
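Viability of embryonic neural crest stem cells from the H9 line is scored 72 h after dosing, with DMSO as negative control and baseline. A drop in CellTiter Aqueous One signal indicates cytotoxicity.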

Assay [6] in a line: ArunA_Migration_hNP: ArunA Biomedical's Oris Neuroprogenitor (hNP) Cell Migration Assay (AID 2283754). A digest of the protocol:
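Human H9-derived hNP1 neuroprogenitors on Matrigel with LIF/bFGF, plated around seeding stoppers for 16 h at 37C; stoppers removed at start of 72 h chemical exposure. Calcein-AM staining, fluorescence 494/517 nm in detection zone; loss-of-signal vs DMSO; cytochalasin D control.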

Assay [7] is described as follows: ArunA_NOG_NucleusCount: ArunA Biomedical's Neurite Outgrowth (NOG) Assay for Nucleus Count (AID 2283756). A digest of the protocol:
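Human H9-derived differentiated neurons were exposed for 48 h right after seeding. Hoechst-stained nuclei gated by size and intensity were counted by automated high-content imaging as viable neurons. Loss of signal vs DMSO.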

A short description of assay [8]: ArunA_NOG_NeuritesPerNeuron: ArunA Biomedical's Neurite Outgrowth (NOG) Assay for Neurites Per Neuron (AID 2283758). A digest of the protocol:
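Differentiated human H9-derived neurons exposed to chemicals for 48 h from seeding, then stained with Hoechst and βIII-tubulin/DyLight 488. Automated imaging counted neurites (processes >10 um) per valid neuron; loss of signal versus DMSO scored.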

The nature of assay [9]: ArunA_NOG_BranchPointsPerNeurite: ArunA Biomedical's Neurite Outgrowth (NOG) Assay for Branch Points Per Neurite (AID 2283759). The method, boiled down: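 Automated image analysis traced neurites (processes >10 um) from valid cell bodies after Hoechst and βIII-tubulin staining. hNN cells from H9 embryonic stem cells, 48 h exposure. Fitted bidirectionally against DMSO.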
Assay [10] can be described thus: STM_H9_OrnCyssISnorm_ratio: Stemina devTOX quickPredict H9 human embryonic stem cell (hESC)-based Assay for Ornithine (ORN):Cystine (CYSS) Ratio (AID 2283714). The method, boiled down:
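Steps: H9 hESCs in pluripotent state dosed 72h, medium plus compound renewed every 24h; conditioned medium from the final 24h deproteinized in 40% acetonitrile; ORN and CYSS quantified by UPLC-HRMS with C13 spike-ins; ratio relative to vehicle.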

Assay [11] can be described thus: CEETOX_H295R_MTT_cell_viability: Viability Assessment in the CeeTox HT-H295R MTT Assay (AID 2283718; active = hit-call score of the fitted dose curve at least 0.9, where 1 is the maximum; inactive = score below 0.9;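 as to AC50: curve fitted both ways so AC50 may mark viability loss or gain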). The method, boiled down:
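MTT reduction (0.5 mg/ml, 4 h at 37 C; absorbance at 570 and 650 nm) gave viability as background-corrected percent change versus controls. H295R cells had 48 h forskolin (10 uM) prestimulation, then 48 h chemical exposure at 0.1% DMSO.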

Assay [12] concerns Thyroperoxidase (TPO), gene 445522. Briefly: CCTE_Simmons_GUA_TPO: CCTE's Guaiacol Assay for Thyroperoxidase (TPO) Inhibition, Simmons Lab (AID 2283750). A digest of the protocol: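 Porcine thyroid microsomes (25 ug) in 200mM potassium phosphate, preincubated 30 s at 37C with compound (8 concentrations, 5 nM–87.5 uM) and 35mM guaiacol; 1mM H2O2 starts reaction. Absorbance change at 450nm over first 80 s; loss of signal versus DMSO, three replicates.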

Assay [13] concerns the target Luciferin 4-monooxygenase (Photinus pyralis) (UniProt P08659). Briefly: CCTE_Simmons_QuantiLum_inhib_2: CCTE's Firefly Luciferase Inhibition Assay, Simmons Lab (AID 2283767).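 As to AC50: potency for inhibitors that lower luciferase luminescence relative to DMSO.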 A digest of the protocol:
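Counter-screen for nonspecific enzyme inhibition: purified firefly luciferase incubated 30 min at 37C with chemicals up to 87.5 uM final, then luminescence measured after luciferin/dATP injection; activity fitted against DMSO baseline.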

Assay [14] deals with zebrafish Androgen Receptor (AR), gene 100005148. As to the kind of experiment: ATG_zfAR_XSP1: Attagene TRANS-FACTORIAL Multi-Species (XSP1) HepG2 Assay for zebrafish Androgen Receptor (AR) (AID 2283771). The method, boiled down: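 HepG2 cells were transiently transfected with a zebrafish AR-GAL4 reporter system and partially stimulated with 3 nM 6-alpha-fluorotestosterone. Reporter mRNA was measured after 24 h dosing by RT-PCR with capillary electrophoresis, and gain-of-signal was fitted relative to DMSO.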

Results filed as inconclusive are left out. Calls of active or inactive are those of the source. The calls were made as follows, unless noted: active = hit-call score of the fitted dose curve at least 0.9, where 1 is the maximum; inconclusive = response in the unintended direction; inactive = score below 0.9.

Sequence of Luciferin 4-monooxygenase (Photinus pyralis) (P08659 whole entry, looked up): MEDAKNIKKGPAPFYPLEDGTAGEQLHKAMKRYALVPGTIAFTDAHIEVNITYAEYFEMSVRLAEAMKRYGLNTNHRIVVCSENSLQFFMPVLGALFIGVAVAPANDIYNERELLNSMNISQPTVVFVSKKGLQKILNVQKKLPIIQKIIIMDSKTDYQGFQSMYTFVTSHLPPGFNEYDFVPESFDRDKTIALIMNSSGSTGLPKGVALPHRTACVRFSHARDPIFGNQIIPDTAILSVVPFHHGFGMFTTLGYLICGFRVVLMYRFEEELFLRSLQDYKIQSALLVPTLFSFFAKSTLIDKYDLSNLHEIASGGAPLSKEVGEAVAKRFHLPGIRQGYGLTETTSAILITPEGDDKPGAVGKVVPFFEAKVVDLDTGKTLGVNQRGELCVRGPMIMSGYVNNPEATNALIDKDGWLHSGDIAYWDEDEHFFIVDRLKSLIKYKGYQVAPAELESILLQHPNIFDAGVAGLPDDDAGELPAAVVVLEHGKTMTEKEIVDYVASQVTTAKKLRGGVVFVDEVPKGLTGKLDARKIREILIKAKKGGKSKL

Regarding `Clc1ccc(Cl)c(Cl)c1`, the outcome in assay [1], in [2], in [3], in assay [4], in assay [5] and in assay [6] was inactive. Also, the molecule was called inactive in assay [7], in assay [8] and in assay [9].

On to `N#CC(Br)Br`, for which the molecule was called inactive in assay [1] and in assay [4].

As for `O=Cc1ccco1`, the outcome in assay [1] and in assay [4] was inactive.

As for `Nc1ccc(Oc2ccc(N)cc2)cc1`, the figures for the concentration at half-maximal activity (AC50) in assay [2], in [10] and in assay [12] were 59.5 µM (active), 50.2 µM (active) and 0.366 µM (active), respectively. Moreover, the result in assay [3], in assay [11] and in assay [4] was inactive.

Turning to `CCC(C)c1ccc(O)cc1` (stereo not given), the AC50 (usually the midpoint of the concentration-response curve, whichever way the signal moves) in assay [1] is 60.3 µM (active). In addition, the molecule was classed as inactive in assay [11], in assay [4] and in assay [13].

Regarding `CCC12COCN1COC2`, the molecule was classed as inactive in assay [1] and in [4].

As to `Clc1ccc(C(c2ccc(Cl)cc2)C(Cl)(Cl)Cl)cc1`, in assay [1], the AC50 was 3.44 µM (active). Besides, the result in assay [2], in assay [3], in assay [4] and in assay [14] was inactive.

`CC(O)CCO` (stereo not given): the outcome in [1] and in assay [4] was inactive.

`Nc1ccc(N=Nc2ccccc2)cc1`: the AC50 was 33.9 µM (active) in [1] and 3.16 µM (active) in assay [13]. For the same molecule, the molecule was called inactive in [11] and in assay [4].

As for `[O-][Cl+]O`, the call in assay [1] and in [4] was inactive.

`CS(=O)(=O)NC(=O)c1cc(Oc2ccc(C(F)(F)F)cc2Cl)ccc1[N+](=O)[O-]`: in [1], the AC50 is 0.128 µM (active). Also, in [4], the molecule was called inactive.

On to `CCCCCCCCOC(=O)c1ccc(C(=O)OCCCCCCCC)c(C(=O)OCCCCCCCC)c1`, for which, in assay [4], the call was inactive.

Regarding `CN(C)[C@@H]1C(=O)C(C(N)=O)=C(O)[C@@]2(O)C(=O)C3=C(O)c4c(O)cccc4[C@@](C)(O)[C@H]3C[C@@H]12`, the result in assay [4] and in [13] was inactive. For the same molecule, in [12], the AC50 is 117 µM (active).

For the molecule `Cc1ccc(N=C=O)cc1N=C=O`, the molecule was called inactive in assay [11] and in assay [4]. For the same molecule, the AC50 in assay [13] is 22.6 µM (active).

Regarding `CC(C)(C)OOC(C)(C)CCC(C)(C)OOC(C)(C)C`, in assay [4], the molecule was classed as inactive.

On to `c1ccc2c(c1)oc1ccccc12`, for which the outcome in [4] was inactive.

As for `O=C(Oc1ccc(Br)cc1)N1CCN2CCC1CC2`, in [4], the call was inactive.

With `Nc1ccc(Cc2ccc(N)cc2)cc1`, the AC50 in assay [11] was 2.04 µM (active); in assay [12] it was 0.352 µM (active). Moreover, the molecule was classed as inactive in assay [4] and in assay [13].

As to `O=C1CCCO1`, the result in assay [2], in [3] and in assay [4] was inactive.

With `c1ccc(C2CO2)cc1` (stereo not given), the result in assay [4] was inactive.

On to `c1ccc(N=Nc2ccccc2)cc1`, for which the result in assay [11] and in assay [4] was inactive.

For `CCOc1cccc(C2(N3CCN(c4ccccc4)CC3)CCC(C)CC2)c1` (stereo not given), the call in assay [11] and in [4] was inactive.

Regarding `O=C(O)C1C2CCC(O2)C1C(=O)O` (stereo not given), in [4], the call was inactive.

With `[As]#[In]`, the molecule was called inactive in assay [11] and in assay [4].

As for `CCCCC(CC)COC(=O)c1ccc(C(=O)OCC(CC)CCCC)c(C(=O)OCC(CC)CCCC)c1` (stereo not given), the outcome in [4] and in assay [13] was inactive.

As for `Oc1ccccc1Cl`, the call in assay [4] and in [13] was inactive.

For `c1ccc2c(c1)-c1cccc3cccc-2c13`, the outcome in assay [11] and in [4] was inactive.

As for `CC(C)(C)OOC(=O)c1ccccc1`, the outcome in assay [4] was inactive.

Turning to `OCCCl`, the call in assay [4] was inactive.

For `c1ccc(NNc2ccccc2)cc1`, in [4], the outcome was inactive. In assay [13], the AC50 is 20.4 µM (active).
